Test results published in the supplement of paper PMC7724964.

Target: T1, VCL 1-259 Vinculin (domain begin residue: 1, domain end residue: 259), P18206
T1 chain: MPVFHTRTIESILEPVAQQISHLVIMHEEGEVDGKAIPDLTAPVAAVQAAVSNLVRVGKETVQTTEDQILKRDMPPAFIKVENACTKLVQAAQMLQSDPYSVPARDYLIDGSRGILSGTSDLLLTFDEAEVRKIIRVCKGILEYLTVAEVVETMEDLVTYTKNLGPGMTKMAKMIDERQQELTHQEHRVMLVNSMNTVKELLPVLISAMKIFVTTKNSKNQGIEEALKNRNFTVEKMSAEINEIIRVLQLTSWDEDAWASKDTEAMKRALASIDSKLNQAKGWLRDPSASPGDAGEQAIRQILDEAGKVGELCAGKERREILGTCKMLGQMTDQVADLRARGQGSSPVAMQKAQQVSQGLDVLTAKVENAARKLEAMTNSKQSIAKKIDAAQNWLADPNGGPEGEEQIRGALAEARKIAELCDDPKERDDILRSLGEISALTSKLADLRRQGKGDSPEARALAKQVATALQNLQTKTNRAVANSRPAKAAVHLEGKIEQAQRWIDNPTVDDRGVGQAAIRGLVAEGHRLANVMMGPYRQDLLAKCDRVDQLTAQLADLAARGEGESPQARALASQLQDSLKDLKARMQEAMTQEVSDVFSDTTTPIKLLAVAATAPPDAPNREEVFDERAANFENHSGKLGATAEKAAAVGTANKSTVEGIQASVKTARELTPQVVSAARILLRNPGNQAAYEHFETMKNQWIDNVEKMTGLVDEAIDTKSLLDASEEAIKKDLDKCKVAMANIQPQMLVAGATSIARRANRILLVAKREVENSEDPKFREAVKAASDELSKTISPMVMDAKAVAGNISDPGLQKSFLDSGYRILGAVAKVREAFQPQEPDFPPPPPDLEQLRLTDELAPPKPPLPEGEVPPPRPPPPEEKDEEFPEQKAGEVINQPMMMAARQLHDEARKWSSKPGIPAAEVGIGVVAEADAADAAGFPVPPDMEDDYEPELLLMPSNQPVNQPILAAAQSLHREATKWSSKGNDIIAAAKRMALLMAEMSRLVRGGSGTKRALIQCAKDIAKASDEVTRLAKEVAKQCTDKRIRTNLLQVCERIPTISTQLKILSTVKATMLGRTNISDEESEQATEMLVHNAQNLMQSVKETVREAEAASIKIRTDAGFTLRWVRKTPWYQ
Assay: phage ELISA signal ratio (GST-PRM binding over GST background); higher = stronger binding of peptide-phage to the PRM
Summary of the method: (§1)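 Each value is the phage ELISA signal on the glutathione S-transferase (GST)-domain fusion divided by the signal on GST alone. Human peptide recognition domains were expressed in 96-well plates, fused to the C-terminus of GST, and selected against an M13 phage library carrying randomized, cysteine-free, glycine-flanked hexadecapeptides on the gene-8 major coat protein. After five selection rounds, approximately 48 individual clones from rounds 4 and 5 were tested by phage ELISA, and positive clones were sequenced.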

Going from SDDWFFDLTHSIISTD to YWDAGEVMAQIIQSAH, the “phage ELISA signal ratio” value falls from 18.4 to 11.9.

Compared with WWEQDQDWEEFVNAIE, WGSEDTQYWLEYVNSV is higher in “phage ELISA signal ratio” value: 16.9 for the first, 24.6 for the second.

Compared with WPDDLDWGTWLETLPL, HPQEWSAEEIMVGILY is higher in “phage ELISA signal ratio” value: 13.3 for the first, 14.1 for the second.

First: VDDQEWPNMEMLLGIV
Second: NTVEWQDMEGHLLGIV
The “phage ELISA signal ratio” value of the first is higher: 17.4 for the first, 15.3 for the second.

Compared with FDTPLWEQAMWEALGE, HEIWETDWQWIIDQAY is higher in “phage ELISA signal ratio” value: 13.2 for the first, 20.4 for the second.

Going from MMPTTEDGWEMWLAEL to LDSFWDAENVIRSIMI, the “phage ELISA signal ratio” value falls from 21.4 to 12.9.

Going from APVVHDFDAYKMLMQL to WDPQADWQEQVQYWLV, the “phage ELISA signal ratio” value rises from 17.2 to 20.4.

Going from LTGEIWDAEKVIHYVM to DNWYWEAWDAAFLTNG, the “phage ELISA signal ratio” value rises from 11.1 to 20.4.

Going from MPPWTEDAESWHMWLI to DNFENWIENWLLEYNG, the “phage ELISA signal ratio” value falls from 14.8 to 9.78.

Compared with TAHDWIDEWLVQAMLQ, QMIEFWTEEEIMHWVH is lower in “phage ELISA signal ratio” value: 20.3 for the first, 13.6 for the second.

Compared with FPQMWQSPDFWEDWLL, LWDWTPETEQWFQEIV is higher in “phage ELISA signal ratio” value: 12.6 for the first, 13.5 for the second.

These binders were tested against WDR5 20-334 WD40 (domain begin residue: 20, domain end residue: 334), P61964 in the same assay as above.
Summary of the method: as §1

First: QQVFQDHSNHQMMISR
Second: QRTMAWKSENHLMPHS
The “phage ELISA signal ratio” value of the first is lower: 14 for the first, 16.4 for the second.

First: QRTMAWKSEDHLMPQS
Second: RTEYLNWQEHRTVSKE
The “phage ELISA signal ratio” value of the first is higher: 14.9 for the first, 11 for the second.

Going from RWEPHAWQADQVEATK to FELAGRWEPLMMYEWV, the “phage ELISA signal ratio” value falls from 14 to 12.8.

Compared with SARSEPYPSTNFTWTH, IKETAHMDERPKMISR is lower in “phage ELISA signal ratio” value: 25.7 for the first, 15.8 for the second.

First: GAARTQGVEWHSQHSH
Second: EYHPRWGYIMAQASDS
The “phage ELISA signal ratio” value of the first is higher: 14.9 for the first, 11 for the second.

First: GRWVPVQDVPRFEIED
Second: KKPVPMRWEHTYTETM
The “phage ELISA signal ratio” value of the first is lower: 19 for the first, 20.2 for the second.

Compared with ARTWYMHQQEAMADQK, RTEPYQWMKAAGFPTS is lower in “phage ELISA signal ratio” value: 26.3 for the first, 9.24 for the second.

Compared with SARTSHWVPMEWNHLQ, AARTQWYLAAVAEQAP is lower in “phage ELISA signal ratio” value: 14 for the first, 12.9 for the second.

Going from SARTGYDNYLKPSSQQ to PEQERINRKTYQMVSR, the “phage ELISA signal ratio” value falls from 22 to 13.

First: NARTDAWWSQQSLQQH
Second: GRWVPWDQNVTTSDES
The “phage ELISA signal ratio” value of the first is lower: 9.86 for the first, 23.4 for the second.

Going from PRYKPHNRTEPVPLMA to VEFWWSDTSARTLPFK, the “phage ELISA signal ratio” value falls from 18.7 to 9.42.

Going from VPSLVMPQDQPVMVSR to RTEPYVHQQPTPQAPA, the “phage ELISA signal ratio” value falls from 12.8 to 12.4.

Compared with ETQDPPEVRQYTMVSR, RTDPEQYQRTMMVPRG is lower in “phage ELISA signal ratio” value: 13.8 for the first, 12.1 for the second.

AARTHAQEYHKGIMAS was tested, and the “phage ELISA signal ratio” value was 21.6.

What follows are binders tested against VASP 1-114 WH1 (domain begin residue: 1, domain end residue: 114), P50552 in the same assay as above.
Summary of the method: as §1

Chain of VASP 1-114 WH1 (domain begin residue: 1, domain end residue: 114), P50552 (P50552 whole entry): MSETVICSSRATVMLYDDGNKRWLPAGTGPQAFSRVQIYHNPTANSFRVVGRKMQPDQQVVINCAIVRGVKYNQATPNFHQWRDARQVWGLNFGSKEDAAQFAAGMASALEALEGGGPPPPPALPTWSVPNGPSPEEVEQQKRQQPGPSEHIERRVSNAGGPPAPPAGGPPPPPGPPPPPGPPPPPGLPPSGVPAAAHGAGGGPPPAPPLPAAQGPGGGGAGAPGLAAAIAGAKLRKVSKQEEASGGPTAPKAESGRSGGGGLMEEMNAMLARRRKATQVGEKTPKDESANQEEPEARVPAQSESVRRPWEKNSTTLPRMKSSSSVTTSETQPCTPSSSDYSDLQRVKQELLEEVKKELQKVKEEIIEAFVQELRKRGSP

First: WPPAPPTEQHRQMWAK
Second: DPYWVWPDLPHNVSHP
The “phage ELISA signal ratio” value of the first is lower: 7.1 for the first, 19.2 for the second.

First: PAWPPWPAEAVWEATK
Second: NLETWAWPPWPQEFND
The “phage ELISA signal ratio” value of the first is lower: 12.3 for the first, 23.3 for the second.

First: NWDIWPDWPPTQSVMW
Second: STQKDNNWPLPPVMEE
The “phage ELISA signal ratio” value of the first is lower: 5.89 for the first, 21.6 for the second.

LDMFWPEPPMFNREIP was tested, and the “phage ELISA signal ratio” value was 24.9.

Target: T2, WDR74 1-387 WD40 (domain begin residue: 1, domain end residue: 387), Q6RFH5
T2 chain: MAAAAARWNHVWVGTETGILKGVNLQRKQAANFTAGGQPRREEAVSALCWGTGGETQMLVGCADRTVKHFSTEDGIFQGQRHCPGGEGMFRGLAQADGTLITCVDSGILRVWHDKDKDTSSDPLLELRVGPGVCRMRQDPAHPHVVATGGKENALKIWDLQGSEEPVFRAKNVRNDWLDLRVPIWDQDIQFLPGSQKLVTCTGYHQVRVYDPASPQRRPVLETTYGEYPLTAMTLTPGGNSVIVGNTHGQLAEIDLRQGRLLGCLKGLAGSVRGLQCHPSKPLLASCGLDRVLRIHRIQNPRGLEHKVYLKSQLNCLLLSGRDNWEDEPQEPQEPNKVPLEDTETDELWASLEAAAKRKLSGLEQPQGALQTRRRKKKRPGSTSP
Assay: as above
Summary of the method: as §1

QIWSLWVEGMMYQPDN was tested, and the “phage ELISA signal ratio” value was 2.75.
